Activity calls are given as the source filed them. The call rests on the fitted dose curve; in most records, active means well fitted curve in the direction sought with a large enough effect in the repeat runs; inconclusive means weak or mixed curves; inactive means flat fitted curve, though single readings scatter.
Assay: qHTS assay to test for compound auto fluorescence at 590 nm (red) in HEK293 cells (AID 720679)
Settings: red autofluorescence 540/590 nm; series mostly up to 91.3 µM
Text: National Center for Advancing Translational Sciences [NCATS]
NIH Chemical Genomics Center [NCGC]
U.S. Environmental Protection Agency [EPA]
National Institutes of Environmental Health Sciences [NIEHS]
National Toxicology Program [NTP]
U.S. Food and Drug Administration [FDA]
Compound auto fluorescence often interferes with screening of the compound library against various biological targets and signaling pathways. Some of these compounds may have fluorophoric properties. Such properties may interfere with the assay outputs resulting in false positives and/or negatives. To decrease such complications and ensure the compound activities are relevant in terms of biological response, the Tox21 10K compound library was screened for auto fluorescence.
From the fluorophores used as reporter signals in our screening assays, the auto fluorescence equivalencies of compounds against three fluorophores have been evaluated: Triamterene, Fluorescein and Rose Bengal sodium for blue, green and red fluorescence, respectively. The fluorescence intensities were measured using Excitation/Emission wavelengths at 405/460nm, 485/535nm and 540/590nm for blue, green and red labels, respectively. This assay includes the red fluorescence data.
Tox21 Assay Protocol Summary:
2,000 HEK293 cells in 5 uL of culture medium containing 10% dialyzed FBS per well were dispensed into black wall/clear bottom 1536-well plates using a Multidrop Combi Dispenser (Thermo Scientific). The assay plates were incubated for 4-5 hr at 37C to allow cell attachment to the well bottom, followed by the transfer of 23 nL compound or DMSO vehicle by a pintool work station (Kalypsys, San Diego, CA). After the assay plates were incubated overnight at 37C and 5% CO2, fluorescence intensities in the assay plates were measured by an Envision (PerkinElmer, Shelton, CT) plate reader using three labels for measuring blue, green and red fluorescence at […] 460, 535 and 590nm respectively.

Structure (SMILES) | outcome
BrCCCCBr | inactive
C=CC(C)=O | inactive
O=NN1CCCCCC1 | inactive
CCN(C)N=O | inactive
C[C@@H]1CC[C@H]2[C@@H](C)C(=O)O[C@@H]3O[C@@]4(C)CC[C@@H]1[C@]32OO4 | inactive
CC(C)=CCOc1c2occc2cc2ccc(=O)oc12 | inactive
COc1nn(CSP(=S)(OC)OC)c(=O)s1 | inactive
CCCCCCCCCCOC(=O)c1ccccc1C(=O)OCCCCCCCCCC | inactive
O=C(O)c1ccccc1C(=O)Nc1cccc2ccccc12 | inactive
CCOc1ccc(C(C)(C)COCc2cccc(Oc3ccccc3)c2)cc1 | inactive
O=C(N[C@H](c1ccccc1)[C@@H]1CN2CCC1CC2)c1c(Cl)ccc(C(F)(F)F)c1Cl | inactive
O=C(OC1CCCCC1)c1ccccc1C(=O)OC1CCCCC1 | inactive
CCCCCCCCCC(=O)O[C@H]1CC[C@H]2[C@@H]3CCC4=CC(=O)CC[C@@H]4[C@H]3CC[C@]12C | inactive
O=C1C(=O)c2cccc3cccc1c23 | inactive
CCOP(=O)(OCC)Oc1ccc([N+](=O)[O-])cc1 | inactive
Cc1ccc(-c2c(Cl)nc(C#N)n2S(=O)(=O)N(C)C)cc1 | inactive
Clc1cccc2ccccc12 | inactive
IC(I)=C(I)I | inactive
Cn1cc[n+](C)c1 (tested in a mixture with another compound) | inactive
[CH3][Sn]([CH3])([Cl])[Cl] | inactive

Structure (SMILES) | outcome
NNC(=O)c1cccnc1 | inactive
O=C1NCN(c2ccccc2)C12CCN(CCCOc1ccc(F)cc1)CC2 | inactive
c1ccoc1 | inactive
CCC(Br)(CC)C(=O)NC(N)=O | inactive
CCCCC(CC)COP(=O)(Oc1ccccc1)Oc1ccccc1 (stereo not given) | inactive
OCCCBr | inactive
ClP(Cl)(Cl)(Cl)Cl | inactive
CCCCNP(N)(N)=S | inactive
O=C=Nc1ccc(Cl)cc1 | inactive
CC(=O)CCC(C)=O | inactive
CN(N=O)c1ccc([N+](=O)[O-])cc1 | inactive
COP(=S)(OC)Oc1cc(Cl)c(I)cc1Cl | inactive
C=CC[C@]1(O)CC[C@H]2[C@@H]3CCC4=CC(=O)CCC4=C3C=C[C@@]21C | inactive
C=CCOC(C)=O | inactive
COCC(C)N(C(=O)CCl)c1c(C)csc1C (stereo not given) | inactive
N#Cc1ccc(Cl)cc1 | inactive
COP(=O)(OC)O/C(=C/Cl)c1cc(Cl)c(Cl)cc1Cl | inactive
C=CC(=O)OCC(C)C | inactive
NS(=O)(=O)C(F)(F)C(F)(F)C(F)(F)C(F)(F)C(F)(F)C(F)(F)C(F)(F)C(F)(F)F | inactive
Clc1cc(Cl)c(Cl)c(Cl)c1 | inactive

— PubChem BioAssay (Tox21)
